DT40 TDP1 CPT = growth inhibition of DT40 Tdp1-/-;hTDP1 cells with camptothecin (screen for TDP1 inhibitors); chicken DT40 Tdp1-/-;hTDP1 cells + 20 nM CPT, ATP luminescence, 48 h; Potency, µM (series often up to 46.2 µM), most hits filed as inhibitors; 12% of 420,000 active; further: nearly all actives have a fitted effect of over 55% in size
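Chicken DT40 Tdp1-/- cells stably complemented with human TDP1 were seeded at 400 cells/well in medium containing 20 nM camptothecin, exposed to pin-transferred compounds, and grown at 37 °C for at least 48 hr. Viability was read as ATP luminescence.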
RORgamma inh = blocks mouse ROR gamma transcriptional activity; P51450; Drosophila S2 Gal4-RORgamma UAS-luciferase reporter, 20 h; Potency, µM (top dose mostly 53.6 µM), actives largely listed as inhibitors; 5.4% of 310,000 active; AID 2551; further: nearly all actives have a fitted effect of over 60% in size
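Luminescence from a UAS-regulated Photinus luciferase reporter in stably transfected Drosophila Schneider cells is measured; decreased signal marks ROR gamma inhibition. Fusion expression is induced by 700 uM copper sulfate for 20 hr.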
VP16 counter = Gal4-VP16 reporter inhibition counter-screen; Drosophila S2 Gal4-VP16 UAS-luciferase, luminescence, 20 h; Potency, µM (titrated, usually from 53.6 µM), actives largely listed as inhibitors; 3.5% of 310,000 active; AID 2546;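 further: Gal4-VP16 expression switched on by copper sulfate through the metallothionein promoter; nearly all actives have a fitted effect of over 50% in size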
DT40 TDP1 no CPT = qHTS for Inhibitors of human tyrosyl-DNA phosphodiesterase 1 (TDP1): qHTS in cells in absence of CPT; 15% of 420,000 active; AID 686978, 2013; Potency, µM (top dose mostly 46.2 µM), hits mostly inhibitors; DT40 Tdp1-/- hTDP1 cells, no CPT, ATP luminescence, 48 h; further: nearly all actives have a fitted effect of over 55% in size
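Growth kinetics read by CellTiter-Glo luminescence after ≥48 hr at 37 °C. Cells: DT40 Tdp1-/- stably carrying human TDP1, 400 per well, compound exposure in the absence of CPT (DMSO vehicle).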
TDP1 inh = blocks human tyrosyl-DNA phosphodiesterase 1 | recombinant TDP1, AlphaScreen DNA substrate cleavage | 0.28% of 350,000 active | Potency, µM (top dose mostly 130 µM), hits mostly inhibitors | AID 485290; further: nearly all actives have a fitted effect of over 40% in size
Target sequence (Q9NUW8 whole entry, looked up): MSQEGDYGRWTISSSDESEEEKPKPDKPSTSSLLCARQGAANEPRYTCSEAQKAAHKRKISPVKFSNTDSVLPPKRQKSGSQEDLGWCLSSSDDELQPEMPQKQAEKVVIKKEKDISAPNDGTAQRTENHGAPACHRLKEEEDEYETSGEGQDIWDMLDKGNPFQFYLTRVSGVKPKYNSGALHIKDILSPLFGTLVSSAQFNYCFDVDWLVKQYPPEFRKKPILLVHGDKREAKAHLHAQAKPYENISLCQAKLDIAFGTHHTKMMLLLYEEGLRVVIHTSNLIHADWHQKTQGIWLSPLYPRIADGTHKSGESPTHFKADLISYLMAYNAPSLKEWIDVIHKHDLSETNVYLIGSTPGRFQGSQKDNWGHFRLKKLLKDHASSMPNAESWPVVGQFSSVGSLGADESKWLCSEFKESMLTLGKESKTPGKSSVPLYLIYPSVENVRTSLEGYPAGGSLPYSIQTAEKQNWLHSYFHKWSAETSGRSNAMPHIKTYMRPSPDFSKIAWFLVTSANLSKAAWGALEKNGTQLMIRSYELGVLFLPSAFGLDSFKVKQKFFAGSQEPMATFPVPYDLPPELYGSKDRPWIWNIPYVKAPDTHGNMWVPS
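Recombinant E. coli-expressed Tdp1 (1 nM) preincubated with compound 15 min at RT, then 5'-biotin/3'-phosphotyrosine-FITC DNA substrate (15 nM) added for 5 min. AlphaScreen beads (10 ug/ml) added, 10 min RT; tyrosine-FITC cleavage read as signal loss.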
A number is an active result; – = inactive; ? = inconclusive; · = no result shown; [ ] = dose if it differs, or a comment. In the library only some 19% were active in any assay of this set; here they are far more common. The call rests on the fitted dose curve; in most records, active means well fitted curve in the direction sought with a large enough effect; inconclusive means small, poorly fitted or top-dose-only effect, or another doubt; inactive means no such curve, though single readings can be large; an effect the other way counts as inactive or inconclusive.

SMILES	DT40 TDP1 CPT	RORgamma inh	VP16 counter	DT40 TDP1 no CPT	TDP1 inh
CN(C)c1ccc(-c2ccc3ncnc(N(C)Cc4ccco4)c3c2)cc1	4.11µM	–	–	2.59µM	·
Cc1ccc(C(CC(=O)Nc2ccc(F)c(Cl)c2)N2Cc3ccccc3C2=O)cc1 (centres undefined)	?	·	·	?	–
CCOc1ccccc1NC(=S)N1CCC(NC(=O)c2ccco2)CC1	–	–	–	–	–
CC[N+]1(C)CCC(=C2c3ccccc3CC(=O)c3sccc32)CC1 (centres undefined)	–	–	–	–	–
Fc1ccccc1-c1csc(=Nc2cccnc2)n1CCCn1ccnc1	26µM	?	–	16µM	–
COn1c(-c2ccccc2)nc2c1CCc1nonc1-2	–	–	–	–	–
COc1ccc([C@H]2[C@H](C(=O)OC(C)(C)C)N3N=Cc4ccccc4C3C23C(=O)c2ccccc2C3=O)cc1OC (some centres undefined)	?	–	–	?	–
N#CCNC1CC(=O)N(c2ccc(F)cc2)C1=O (centres undefined)	4.6µM	–	–	?	·
CC1C(=O)N(Cc2cn(CCC3OCCCO3)nn2)CCS(=O)(=O)N1Cc1ccc(-c2ccncc2)cc1 (centres undefined)	–	·	·	9.2µM	·
Fc1ccc(-n2nnc(-c3cccnc3)n2)cc1	–	–	–	–	–
Cc1ccnc2c1ccc1c(C)ccnc12	0.92µM	·	·	2.59µM	–
CN(C)S(=O)(=O)c1cccc(NC(=O)C2CCCN(C(=O)c3ccc(Cl)cc3)C2)c1 (centres undefined)	?	·	·	15µM	·
CC(=O)Nc1ccc(C(C#N)=Cc2ccc(N(C)CCC#N)cc2)cc1	?	·	·	14.6µM	·
Cn1c(=O)cc(OCC(=O)NCc2ccc(F)cc2Cl)c2ccccc21	–	·	·	–	–
COc1ccc(S(=O)(=O)NCCC(=O)N2CCCC2)cc1N(C)S(C)(=O)=O	–	–	–	–	–
CCOC(=O)c1c(N)sc(C(=O)Nc2ccc3c(c2)OCO3)c1C	–	?	5.62µM	?	–
COc1c(C)cccc1C(=O)Nc1ccc(-c2nc3ccccc3s2)c(Cl)c1	?	·	·	12µM	–
C[C@H](NC(=O)c1ccco1)C(=O)Nc1nc(-c2ccccn2)cs1	?	·	·	13µM	·
COc1ccc(S(=O)(=O)N2CCN(C3CCN(Cc4ccccc4)CC3)CC2)cc1	–	–	–	?	–
CCOC(=O)/C(C#N)=C/c1cc2ccccc2nc1N1CCOCC1	–	–	?	–	–
Cc1cccc(NC(=O)CSc2nc3ccc(NC(=O)COc4ccccc4F)cc3s2)c1	16.4µM	·	·	6.51µM	–
N#CC(C#N)=Cc1cc2ccccc2nc1N1CCCCC1	20.6µM	–	–	20.6µM	–
O=C(Nc1ccc2c(c1)OCO2)c1ccc2c(c1)OCO2	?	?	?	?	–
CCOc1ccc(NC(=O)CCc2c(C)nc3nc(-c4cc(OC)cc(OC)c4)nn3c2C)cc1	–	·	·	?	–
COc1cc(C(=O)CSc2nncn2C)cc(OC)c1OC	–	–	–	–	–
SMILES	DT40 TDP1 CPT	RORgamma inh	VP16 counter	DT40 TDP1 no CPT	TDP1 inh
O=C(NCc1ccc(OC(F)(F)F)cc1)c1cccc2c1C(=O)c1ccc(N3CCC(Cc4ccccc4)CC3)cc1S2(=O)=O	8.2µM	·	·	5.2µM	–
Cc1ccc(C)c(C(=O)CCC(=O)NNC(=O)Cn2nc(C)cc2C)c1	?	·	·	2.1µM	·
C=C(C(=O)C(C)(C)O)C(O)c1ccc([N+](=O)[O-])cc1 (centres undefined)	·	–	–	·	–
Cc1nnc2c3ccccc3ccn12	–	·	·	–	·
Cc1ccc(-n2nc3c(=O)n(CC(=O)NCCCc4ccccc4)nc(C)c3c2C)cc1	?	–	–	23.1µM	–
O=C(Cc1ccccc1)NCCSCc1ccccc1	–	–	–	–	–
